Active and inactive are the calls of the source. How the source made its calls: active means hit-call score of the fitted dose curve at least 0.9, where 1 is the maximum; inactive means score below 0.9.
Experiments:
[1] = read-out: Thrombomodulin, THBD (gene 7056); test: BSK_CASM3C_Thrombomodulin: BioMAP Diversity Plus: CASM3C Assay for Thrombomodulin Biomarker Activity (AID 2283051); conditions: primary human coronary artery smooth muscle cells; actives raise or lower the signal;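 further: thrombomodulin protein level measured by ELISA 24 h after dosing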
[2] = read-out: Tissue Factor, F3 (gene 2152); test: BSK_CASM3C_TissueFactor: BioMAP Diversity Plus: CASM3C Assay for Tissue Factor Biomarker Activity (AID 2283052); conditions: primary human coronary artery smooth muscle cells; actives raise or lower the signal;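 further: cell surface tissue factor protein level read by ELISA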
[3] = read-out: Interferon-gamma inducible Protein 10 (IP10), CXCL10 (gene 3627); test: BSK_hDFCGF_IP10: BioMAP Diversity Plus: hDFCGF Assay for Interferon-gamma inducible Protein 10 (IP10) Biomarker Activity (AID 2283053); conditions: primary human foreskin fibroblasts; actives raise or lower the signal
In short: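 Chemical-treated human skin fibroblasts (primary) were sampled at 24 h for IP-10 by ELISA. Both increases and decreases relative to DMSO were scored.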

[4] = read-out: Urokinase-type plasminogen activator receptor (uPAR), PLAUR (gene 5329); test: BSK_CASM3C_uPAR: BioMAP Diversity Plus: CASM3C Assay for Urokinase-type plasminogen activator receptor (uPAR) Biomarker Activity (AID 2283054); conditions: primary human coronary artery smooth muscle cells; actives raise or lower the signal;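 further: cell-surface uPAR protein level quantified by ELISA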
[5] = read-out: Vascular cell adhesion molecule 1 (VCAM1), VCAM1 (gene 7412); test: BSK_CASM3C_VCAM1: BioMAP Diversity Plus: CASM3C Assay for Vascular cell adhesion molecule 1 (VCAM1) Biomarker Activity (AID 2283055); conditions: primary human coronary artery smooth muscle cells; actives raise or lower the signal;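 further: VCAM-1 protein level quantified by ELISA on the cells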
[6] = read-out: Collagen III, COL3A1 (gene 1281); test: BSK_hDFCGF_CollagenIII: BioMAP Diversity Plus: hDFCGF Assay for Collagen III Biomarker Activity (AID 2283056); conditions: primary human foreskin fibroblasts; actives raise or lower the signal
In short: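 Cells: human foreskin fibroblasts, primary. Dosing followed by 24 h incubation, then ELISA for collagen III. Both increases and decreases scored relative to DMSO.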

[7] = read-out: Epidermal growth factor receptor (EGFR), EGFR (gene 1956); test: BSK_hDFCGF_EGFR: BioMAP Diversity Plus: hDFCGF Assay for Epidermal growth factor receptor (EGFR) Biomarker Activity (AID 2283057); conditions: primary human foreskin fibroblasts; actives raise or lower the signal
In short: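 Cell-based multiplexed assay in primary human foreskin fibroblasts. EGFR is read by ELISA 24 h after treatment and compared with DMSO controls.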

[8] = read-out: Interleukin-8 (IL8), CXCL8 (gene 3576); test: BSK_hDFCGF_IL8: BioMAP Diversity Plus: hDFCGF Assay for Interleukin-8 (IL8) Biomarker Activity (AID 2283058); conditions: primary human foreskin fibroblasts; actives raise or lower the signal
In short: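 IL-8 levels from compound-treated primary human fibroblasts were read by ELISA at 24 h, with DMSO serving as baseline for bidirectional fitting.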

[9] = BSK_hDFCGF_Proliferation: Cell Proliferation Assessment in the BioMAP Diversity Plus: hDFCGF Assay (AID 2283059); conditions: primary human foreskin fibroblasts;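 further: curves fitted for both rise and fall of signal versus DMSO baseline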
In short: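 This proliferation readout used SRB total-protein staining of human foreskin fibroblasts […], normalized to DMSO with bidirectional curve fitting.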

[10] = read-out: Macrophage colony-stimulating factor (MCSF), CSF1 (gene 1435); test: BSK_hDFCGF_MCSF: BioMAP Diversity Plus: hDFCGF Assay for Macrophage colony-stimulating factor (MCSF) Biomarker Activity (AID 2283060); conditions: primary human foreskin fibroblasts; actives raise or lower the signal
In short: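 M-CSF levels, determined by ELISA, are taken at 24 h after dosing human skin fibroblasts. Responses in either direction are fitted with DMSO serving as the baseline.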

[11] = read-out: TIMP metallopeptidase inhibitor 1 (TIMP1), TIMP1 (gene 7076); test: BSK_hDFCGF_TIMP1: BioMAP Diversity Plus: hDFCGF Assay for TIMP metallopeptidase inhibitor 1 (TIMP1) Biomarker Activity (AID 2283062); conditions: primary human foreskin fibroblasts; actives raise or lower the signal
In short: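 Fibroblasts from human foreskin are treated with test chemical and harvested at 24 h. TIMP-1 is quantified by ELISA, and gain or loss of signal is scored against DMSO.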

[12] = read-out: Monokine induced gamma interferon (MIG), CXCL9 (gene 4283); test: BSK_hDFCGF_MIG: BioMAP Diversity Plus: hDFCGF Assay for Monokine induced gamma interferon (MIG) Biomarker Activity (AID 2283063); conditions: primary human foreskin fibroblasts; actives raise or lower the signal
In short: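 MIG signal, determined by ELISA, reflects 24 h chemical exposure of human skin primary fibroblasts. DMSO serves as negative control and baseline.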

[13] = read-out: Matrix Metallopeptidase 1 (MMP1), MMP1 (gene 4312); test: BSK_hDFCGF_MMP1: BioMAP Diversity Plus: hDFCGF Assay for Matrix Metallopeptidase 1 (MMP1) Biomarker Activity (AID 2283064); conditions: primary human foreskin fibroblasts; actives raise or lower the signal
In short: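 MMP1 levels quantified by ELISA 24 h after dosing human dermal fibroblast cultures, with parallel SRB total-protein staining for overt cytotoxicity. Data fitted in both directions against DMSO baseline.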

[14] = read-out: Vascular cell adhesion molecule 1 (VCAM1), VCAM1 (gene 7412); test: BSK_hDFCGF_VCAM1: BioMAP Diversity Plus: hDFCGF Assay for Vascular cell adhesion molecule 1 (VCAM1) Biomarker Activity (AID 2283065); conditions: primary human foreskin fibroblasts; actives raise or lower the signal;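 on AC50: VCAM-1 protein level quantified by ELISA after 24 h chemical exposure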
In short: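 Cells are dosed, cultured for 24 h, then VCAM-1 is quantified by ELISA; signal increases and decreases are both fitted relative to DMSO.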

[15] = read-out: Plasminogen activator inhibitor-1 (PAI1), SERPINE1 (gene 5054); test: BSK_hDFCGF_PAI1: BioMAP Diversity Plus: hDFCGF Assay for Plasminogen activator inhibitor-1 (PAI1) Biomarker Activity (AID 2283066); conditions: primary human foreskin fibroblasts; actives raise or lower the signal
In short: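 Human skin fibroblast cultures receive chemical for 24 h before PAI-1 is measured by ELISA; signal changes are fitted bidirectionally against DMSO-treated wells.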

[16] = read-out: Intercellular Adhesion Molecule 1 (ICAM1), ICAM1 (gene 3383); test: BSK_KF3CT_ICAM1: BioMAP Diversity Plus: KF3CT Assay for Intercellular Adhesion Molecule 1 (ICAM1) Biomarker Activity (AID 2283067); conditions: primary human keratinocytes with fibroblasts; actives raise or lower the signal
In short: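 Dose the keratinocyte/fibroblast co-culture, wait 24 h, measure ICAM-1 by ELISA, then fit increases or decreases against DMSO. Cytotoxicity is checked in parallel cultures by SRB total-protein staining.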

[17] = read-out: Interferon-gamma inducible Protein 10 (IP10), CXCL10 (gene 3627); test: BSK_KF3CT_IP10: BioMAP Diversity Plus: KF3CT Assay for Interferon-gamma inducible Protein 10 (IP10) Biomarker Activity (AID 2283068); conditions: primary human keratinocytes with fibroblasts; actives raise or lower the signal
In short: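 Signal is secreted/surface IP-10 by ELISA in a human primary skin co-culture of keratinocytes and foreskin fibroblasts, taken 24 h post-dosing; DMSO served as negative control.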

[18] = BSK_KF3CT_SRB: Viability Assessment in the BioMAP Diversity Plus: KF3CT Assay (AID 2283069); conditions: primary human keratinocytes with fibroblasts;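 further: total protein by sulforhodamine B staining as a cytotoxicity measure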
In short: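 Cytotoxicity was gauged by SRB staining (0.1% SRB, 10% TCA fixation, 560 nm) of parallel cultures at 24 h. The cells were primary human skin keratinocytes co-cultured with fibroblasts, and activity was fitted in both directions against DMSO.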

[19] = read-out: Interleukin-1 alpha (IL1a), IL1A (gene 3552); test: BSK_KF3CT_IL1a: BioMAP Diversity Plus: KF3CT Assay for Interleukin-1 alpha (IL1a) Biomarker Activity (AID 2283070); conditions: primary human keratinocytes with fibroblasts; actives raise or lower the signal
In short: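 IL-1a was detected by ELISA 24 h after chemical treatment of a co-culture of human skin keratinocytes and foreskin fibroblasts. Gain or loss of signal was fitted against the DMSO baseline.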

[20] = BSK_hDFCGF_SRB: Viability Assessment in the BioMAP Diversity Plus: hDFCGF Assay (AID 2283061); conditions: primary human foreskin fibroblasts;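 further: cells exposed to compound for 24 h before the read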
In short: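 Cells were dosed with test chemical, cultured 24 h, fixed with 10% TCA, then stained with 0.1% SRB and read at 560 nm. The fibroblasts were human foreskin primary cells, and DMSO served as baseline.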

Measured: AC50

OC1OC[C@@H](O)[C@H](O)[C@H]1O (stereo partly drawn)
not listed: [20]
inactive: all other assays above

CCn1c2ccccc2c2cc(N)ccc21
active: [1] 2.7 µM | [14] 0.855 µM
not listed: [11]
inactive: all other assays above

CC(=O)Nc1ccccc1O
active: [4] 0.124 µM
not listed: [11] | [20]
inactive: all other assays above

CC(=O)O[C@]1(C(C)=O)CC[C@H]2[C@@H]3C[C@H](C)C4=CC(=O)CC[C@]4(C)[C@H]3CC[C@@]21C
active: [9] 0.0802 µM | [17] 2.55 µM
not listed: [20]
inactive: all other assays above

C=C[Si](OCC)(OCC)OCC
active: [9] 29.2 µM
inactive: all other assays above

CC(=O)/C=C/C1=C(C)CCCC1(C)C
active: [5] 0.016 µM
not listed: [11]
inactive: all other assays above

O=P(c1ccccc1)(c1ccccc1)c1ccccc1
not listed: [11]
inactive: all other assays above

C#C[C@]1(O)CC[C@H]2[C@@H]3CCC4=Cc5oncc5C[C@]4(C)[C@H]3CC[C@@]21C
active: [5] 25 µM | [14] 20 µM
not listed: [20]
inactive: all other assays above

BrC1CCC(Br)C(Br)CCC(Br)C(Br)CCC1Br (stereo not drawn)
active: [9] 1.33 µM | [10] 4.61 µM | [20] 1.5 µM | [14] 4.68 µM | [15] 1.37 µM | [17] 4.53 µM
inactive: all other assays above

Cc1ccc(O)c(C(C)(C)C)c1
inactive: [1] | [7] | [8]
active: [2] 36.3 µM | [3] 34.9 µM | [4] 20 µM | [5] 30 µM | [6] 30.4 µM | [9] 13.6 µM | [10] 30.9 µM | [20] 29.6 µM | [12] 36.7 µM | [13] 33.4 µM | [14] 39.1 µM | [15] 30.7 µM | [16] 34.3 µM | [17] 37.5 µM | [18] 35.2 µM | [19] 28.9 µM

O=C(O)C[C@H](O)C[C@H](O)/C=C/c1c(C2CC2)nc2ccccc2c1-c1ccc(F)cc1
active: [1] 0.0287 µM | [2] 0.0041 µM | [5] 0.0041 µM | [9] 0.992 µM | [15] 2.96 µM
not listed: [11]
inactive: all other assays above

CCCCC(CC)COC(=O)/C=C\C(=O)OCC(CC)CCCC (stereo not drawn)
active: [5] 20 µM | [9] 10.5 µM | [15] 7.23 µM
not listed: [11] | [20]
inactive: all other assays above

c1ccc2sc(SN(C3CCCCC3)C3CCCCC3)nc2c1
active: [1] 3 µM | [9] 2.77 µM | [10] 0.951 µM | [20] 4.26 µM | [15] 2.8 µM
inactive: all other assays above
